Source: PubChem BioAssay (National Center for Advancing Translational Sciences (NCATS))
Anthrax LT inh – inhibitors of anthrax lethal toxin internalization. Cells, anthrax lethal toxin internalization, FRET ratio (460/530). Potency, µM (top dose mostly 40 µM), for the others: top-dose activity change, negative = inhibition, usual class: inhibitors. 70,000 tested, 0.67% active. AID 912; further: on the % scale 0 is the no-effect control and ±100 the full control effect; nearly all actives have a fitted effect of over 50% in size
AmpC det inh – inhibitors of E. coli AmpC beta-lactamase with detergent; Potency, µM (series often up to 28.7 µM), without a hit: at the highest dose activity change, negative = inhibition; 71,000 tested, 0.09% active; AID 584; P00811; purified AmpC, nitrocefin hydrolysis with detergent; active means well fitted curve in the direction sought with a large enough effect; inconclusive means small, poorly fitted or top-dose-only effect; further: on the % scale 0 is the no-effect control and ±100 the full control effect
Target sequence (P00811 whole entry, looked up): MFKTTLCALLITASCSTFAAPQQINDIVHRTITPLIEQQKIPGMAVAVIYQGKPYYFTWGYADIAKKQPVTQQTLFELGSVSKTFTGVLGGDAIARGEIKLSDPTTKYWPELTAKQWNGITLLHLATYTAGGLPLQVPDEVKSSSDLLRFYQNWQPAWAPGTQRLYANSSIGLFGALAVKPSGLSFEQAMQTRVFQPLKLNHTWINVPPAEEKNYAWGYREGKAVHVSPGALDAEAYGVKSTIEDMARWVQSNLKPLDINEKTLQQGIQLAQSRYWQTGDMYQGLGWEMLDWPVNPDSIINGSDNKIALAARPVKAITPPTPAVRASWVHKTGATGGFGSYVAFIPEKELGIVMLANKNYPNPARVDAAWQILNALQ
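E. coli AmpC (5.3 nM) in 20 mM phosphate pH 7.0 with 0.01% Triton X-100, preincubated 15 min RT with compound; nitrocefin (2 uL of 800 uM stock) hydrolysis followed by 480 nm absorbance every 20 s over 4 min.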
AmpC nodet inh – blocks E. coli AmpC beta-lactamase in absence of detergent; P00811; AmpC nitrocefin hydrolysis, absorbance 480 nm, no detergent; Potency, µM (doses to about 28.7 µM), for inactives: at the highest dose activity change, negative = inhibition; 71,000 tested, 1.8% active; AID 585; further: % of control where 0% means no effect
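AmpC, 20 mM phosphate pH 7.0; 15 min cpd preinc, RT; start with nitrocefin (800 uM stock); A480 kinetic read, 20 s intervals, 4 min. No-enzyme wells = negative control.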
Prx2 Sm inh – Schistosoma mansoni Prx2 inhibition | AID 448 | 65,000 tested, 0.07% active | Potency, µM | S. mansoni Prx2 activity coupled to TGR/GSH (TGR is thioredoxin glutathione reductase), NADPH fluorescence loss, qHTS
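Enzyme mix: 100 uM NADPH, 25 nM TGR, 700 uM GSH, 50 nM Prx2 in 100 mM phosphate pH 7.4, 10 mM EDTA, 0.01% Tween-20. 15 min RT with compound; NADPH/GSH added, H2O2 starts reaction; NADPH fluorescence read 8 min.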
An asterisk follows results filed as active; ? = inconclusive; . = not tested or not shown; ! = a repeat was not active; [ ] = remark or other dose. An excerpt weighted towards active compounds, which were near 2.6% of everything screened. Unless noted, the call rests on the fitted dose curve. Potency means the concentration at half of the fitted maximal effect.

SMILES	Anthrax LT inh	AmpC det inh	AmpC nodet inh	Prx2 Sm inh
FC(F)(F)c1cc(-c2ccco2)nc(NCc2ccco2)n1	?	16%	-7%	>57
Cc1cc(NC(=O)CSc2ncnc3sc4c(c23)CCC(C)C4)no1 (stereo not given)	-1%	-4%	5µM*	>57
O=C(CCCCn1c(=O)[nH]c2ccccc2c1=O)N1CCN(c2ncccn2)CC1	-8%	14%	4µM*[single pt active]	>57
O=C(COc1ccccc1F)c1ccc(O)cc1O	-26%	5%	-14%	.
CCOc1ccc2[nH]c(C)c(CN3CCN(CC)CC3)c(=O)c2c1	-18%	6%	-14%	>57
COc1ccc2c(CC(=O)Nc3ccc(OC)c(NS(=O)(=O)c4ccc(F)cc4)c3)coc2c1	10µM*	-3%	?	>57
c1cncc(CNc2cc(-c3ccoc3)ncn2)c1	-8%	9%	21%	>57
CC(=O)OC[C@@H]1O[C@H](C/C=N\OC[C@@H](O)COCc2ccco2)C=C[C@@H]1OC(C)=O	1%[8 µM]	.	.	.
CCCN1C(=O)c2cc(C(=O)NCc3ccc(OC)cc3)ccc2C1O (stereo not given)	0%	12%	3.2µM*[single pt active]	>57
O=C(N/N=C1/C[C@@H](O)[C@@H](O)[C@@H]2[C@H]3C(=O)N(c4ccc(F)cc4F)C(=O)[C@@H]3CC[C@@H]12)OCc1ccccc1	-9%[8 µM]	.	.	.
Cc1ccccc1NC(=O)NCCN1C(=O)C2C3C=CC(C3)C2C1=O (stereo not given)	-13%	13%	2µM*[single pt active]	>57
C[C@@H]1O[C@@H](OC[C@@H]2O[C@@H](Oc3c(-c4ccc(O)c(O)c4)oc4cc(O)cc(O)c4c3=O)[C@H](O)[C@H](O)[C@@H]2O)[C@H](O)[C@H](O)[C@@H]1O	-19%	0%	1%	>57
CC[C@@H](C)[C@H](NC(=O)OC(C)(C)C)c1nnc(S(=O)(=O)Cc2cc(C)ccc2C)o1	?	?	?	>57
CNC(=O)c1ccc2snnc2c1	3%	10%	4µM*[single pt active]	>57
C/C(CCC(=O)OC[C@@H]1O[C@H](C#Cc2ccccc2)C=C[C@@H]1Oc1ccc(C)cc1)=N/O[C@@H](C)c1cc(-c2c(C)cc(C)cc2C)no1	-19%[8 µM]	.	.	.
CC12C=C(/C=C/c3ccc(F)cc3)C(C)(C1)C(c1ccc(F)cc1)CC2=O (stereo not given)	-19%[8 µM]	.	.	.
COc1cccc(-c2cc(C(=O)Nc3ccc(OC)c(OC)c3)no2)c1	-13%	-5%	32%	>57
NC(=NCc1ccc(Cl)c(Cl)c1)NC(=O)c1nc(Cl)c(N)nc1N	?	0%	13µM*[single pt active]	>11
CC(NC(=O)CCNS(=O)(=O)c1ccc2c(c1)c(=O)n(C)c(=O)n2C)c1ccccc1 (stereo not given)	-22%	4%	9%	>57
COC(=O)c1ccc2c(c1)N(Cc1cc(C)ccc1C)C(=O)c1ccccc1S2=O (stereo not given)	-5%	13%	4µM*[single pt active]	>57
CCCc1c(-c2ccc(O)cc2)nn(-c2ccc(O)cc2)c1-c1ccc(O)cc1	?	-7%	7.9µM*!	>57
CSCC[C@@H](C(=O)Nc1ccc2c(c1)OCCO2)N1Cc2ccccc2C1=O	-7%	8%	4µM*[single pt active]	>57
O=C(/C=C/c1ccc(O)c(O)c1)OC1C[C@](O)(C(=O)O)C[C@@H](O)[C@H]1O (stereo not given in full)	4%	8%	?	.
Cn1c(=O)c(-c2cc(F)cc(F)c2)nc2cnc(N3CCNCC3)nc21	?	-1%	43%	>57
COc1ccc(-c2nc3cnc(N4CCNCC4)nc3n(Cc3cccs3)c2=O)cc1	?	-1%	60%	>11
SMILES	Anthrax LT inh	AmpC det inh	AmpC nodet inh	Prx2 Sm inh
CNC1=C(Cl)C(=O)c2ccncc2C1=O	?	15%	12%	.
Cc1ccc(OCC(=O)Nc2ccc(S(=O)(=O)Nc3onc(C)c3C)cc2)cc1	0%	-2%	2%	>57
Cc1nc(NC2CCCCC2)c2nc(-c3ccccc3)n(C(C)CN(C)C)c2n1 (stereo not given)	?	10%	119%	.
N#C/C(C(=O)c1ccccc1)=C1/SC=C(N)N1c1ccccc1	-29%	11%	13µM*	>57
Oc1c(Cl)c(Cl)c(Cl)c(Cl)c1Cl	20µM*	7%	1%	.
N#CCCn1c(=O)c(CCc2ccccc2)nc2cnc(N3CCOCC3)nc21	?	0%	11%	>57
O=c1oc2ccccc2n1CCn1c2ccccc2c2nc3ccccc3nc21	9%	-3%	-4%	>57
Nc1nn(S(=O)(=O)c2cccc3nsnc23)cc1-c1ccc(Br)cc1	?	-6%	13µM*[single pt active]	>57
Cc1nnc2ccc(N3CCN(C)CC3)nn12	0%	5%	-8%	.
COc1ccccc1NC(=O)Cn1c(=O)n2nc(C)nc2c2ccccc21	-3%	7%	26%	>57
Nc1ccc2cc3ccccc3cc2c1	?	12%	2.5µM*	.
Cc1nc(NCc2ccccc2)c2nc(-c3ccccc3)n(CCN3CCOCC3)c2n1	3%	7%	166%	.
O=C(CCN1C(=O)C2C3C=CC(C3)C2C1=O)NCC1CCCO1 (stereo not given)	-5%	-2%	-5%	>57
CNCCCCCCCCSc1nc(C(C)C)ccc1C(=O)c1cccs1	?	-5%	122%	>57
COC(=O)c1ccc(C#CC(NP(=O)(c2ccccc2)c2ccccc2)c2ccccc2)cc1 (stereo not given)	-1%	0%	34%	>57
Cn1c(Cn2c(=O)sc3ccccc32)nnc1SCc1ccccn1	-2%	1%	11%	>57
CN(C)c1oc(-c2ccccc2F)nc1C#N	-3%	13%	4µM*[single pt active]	>57
O=C(c1ccncc1)N1CCC2(CC1)CN(c1cccc(-c3ccccc3)c1)C2	-16%	4%	167%	>11
CC(C)N(Cc1nc(-c2ccccc2)no1)C(=O)CN(C)S(=O)(=O)c1ccccc1	-15%	-3%	73%	>57
O=C(COc1ccccc1)Nc1cccc(-c2nnc(-c3ccccc3)o2)c1	10µM*	10%	-3%	>57
Cc1ccc(S(=O)(=O)N(CC(O)CN2CCCCC2)c2ccccc2)cc1 (stereo not given)	8%	12%	4µM*[single pt active]	>57
Cc1cccc2cc(C#N)c(SCC(=O)N3CC(=O)Nc4ccccc43)nc12	-12%	-4%	16µM*[single pt active]	>57
CC(CN(C)Cc1ccccc1)OC(=O)C1COc2ccccc2O1 (stereo not given)	5%	10%	4µM*[single pt active]	>57
CCn1cc(C(=O)O)c(=O)c2cc(S(=O)(=O)N(C)C)ccc21	-9%	9%	0%	>57
COc1ccccc1S(=O)Cc1ccc(C(=O)NC2CCCC2)o1 (stereo not given)	-19%	11%	4µM*[single pt active]	>57
CCOC(=O)CCc1c(C)nc2cc(-c3ccccc3OC)[nH]n2c1=O	-6%	9%	4µM*[single pt active]	>57
CCc1ccccc1S(=O)(=O)Cc1ccc(C(=O)NCc2ccc3c(c2)OCO3)o1	?	6%	4µM*[single pt active]	>57
CCCCN(C)Cc1c(C)[nH]c2ccc(OCC)cc2c1=O	-4%	16%	4µM*[single pt active]	>57
CCOC(=O)c1ccc(NC(=O)c2ccc(C)c(S(=O)(=O)N3CCOCC3)c2)cc1	13µM*	-1%	80%	?
